PubChem BioAssay (EPA / NIEHS)
The source made the active and inactive calls. How the source made its calls: active means hit-call score of the fitted dose curve at least 0.9, where 1 is the maximum; inactive means score below 0.9.

Legend:
[1] = ATG_EGR_CIS: Attagene CIS-FACTORIAL HepG2 Assay for human Early Growth Response 1 (EGR1) (AID 2282938); details: HepG2 Attagene CIS-FACTORIAL EGR reporter mRNA; actives raise or lower the signal
In short: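 After 24 h compound exposure, RNA from reporter-transfected HepG2 cells was reverse-transcribed, PCR-amplified, fluorescently labelled and resolved by capillary electrophoresis. EGR1 reporter transcript changes, up or down, were fitted against DMSO, reflecting endogenous transcription-factor activity.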

[2] = ATG_M_19_CIS: Attagene CIS-FACTORIAL HepG2 Assay for M19 Transcription Factor (Internal Marker) (AID 2282939); details: HepG2 Attagene CIS-FACTORIAL M19 internal marker reporter; actives raise or lower the signal
In short: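 In this multiplexed cell assay, transiently transfected HepG2 reporter units report endogenous transcription-factor activity; after 24 hours of treatment, labelled reporter cDNA fragments are quantified by capillary electrophoresis and fitted bidirectionally against DMSO.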

[3] = ATG_ERE_CIS: Attagene CIS-FACTORIAL HepG2 Assay for Estrogen Response Element (ERE) (AID 2282940); details: HepG2 ERE cis-reporter, Attagene RNA transcript; actives raise or lower the signal
In short: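 Measuring endogenous transcription factor output, the assay doses transfected HepG2 cells for 24 hours and quantifies reporter transcripts by fluorescent RT-PCR and capillary electrophoresis, with DMSO as baseline.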

[4] = ATG_Ets_CIS: Attagene CIS-FACTORIAL HepG2 Assay for human Erythroblast Transformation Specific (ETS) (AID 2282941); details: HepG2 ETS cis-reporter transcription; AC50: actives raise or lower the signal unless noted; outcome: actives raise or lower the signal unless noted
In short: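 After transient cis-reporter transfection, HepG2 cells receive test chemical for 24 h. Reporter mRNA levels, measured by RT-PCR and capillary electrophoresis fluorescence, are analysed bidirectionally relative to the DMSO baseline.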

[5] = target: Hepatocyte nuclear factor 3-beta (Homo sapiens) (UniProt Q9Y261); test: ATG_FoxA2_CIS: Attagene CIS-FACTORIAL HepG2 Assay for human Forkhead box A2 (FOXA2) (AID 2282942); details: HepG2 cis-reporter transcription factor activity, 24 h; actives raise or lower the signal
In short: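 Endogenous transcription factor activity is captured via cis-element-driven reporter transcripts in transfected HepG2. Total RNA taken at 24 h post-dosing; labelled RT-PCR products resolved by capillary electrophoresis. Gain or loss fitted versus DMSO.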

[6] = ATG_FoxO_CIS: Attagene CIS-FACTORIAL HepG2 Assay for human Forkhead box O (FoxO) (AID 2282943); details: HepG2 Attagene cis-reporter, FoxO element, mRNA; actives raise or lower the signal
In short: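 Values reflect reporter mRNA induction or loss in HepG2 cells 24 h post-dosing, fitted bidirectionally with DMSO as negative control and baseline. Detection used RT-PCR and fluorescence capillary electrophoresis.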

[7] = ATG_GATA_CIS: Attagene CIS-FACTORIAL HepG2 Assay for human GATA Binding Protein (AID 2282944); details: HepG2 GATA cis-element reporter, Attagene multiplex mRNA; actives raise or lower the signal
In short: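 Measures endogenous transcription factor-driven reporter mRNA in HepG2 cells transiently carrying cis-regulated constructs. 24 h dosing; RNA via oligo(dT) reverse transcription, PCR, HpaI digestion, capillary electrophoresis; fitted relative to DMSO.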

[8] = ATG_GLI_CIS: Attagene CIS-FACTORIAL HepG2 Assay for human Zinc Finger Protein GLI1 (AID 2282945); details: HepG2, Attagene cis-factorial reporter mRNA, GLI element; actives raise or lower the signal
In short: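 HepG2 cells transiently transfected with cis-promoter multiplexed reporter units report endogenous transcription factor activity. After 24 h chemical exposure, reporter mRNA was quantified by RT-PCR, 6-FAM labelling, HpaI digestion and capillary electrophoresis, with bidirectional fitting against DMSO.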

[9] = target: Bile acid receptor (Homo sapiens) (UniProt Q96RI1); test: ATG_IR1_CIS: Attagene CIS-FACTORIAL HepG2 Assay for human Nuclear Receptor Subfamily 1 Group H Member 4 (NR1H4), IR1 submotif (AID 2282946); details: IR1 reporter transcription, actives raise or lower the signal
In short: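 Transient MRTU transfection, HepG2; 24 h dosing; RNA → RT-PCR → 6-FAM primer extension → HpaI digest → capillary electrophoresis fluorescence. Gain/loss of signal fitted relative to DMSO.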

[10] = ATG_GRE_CIS: Attagene CIS-FACTORIAL HepG2 Assay for human Glucocorticoid Response Elements (GRE) (AID 2282947); details: HepG2 GRE cis-reporter, Attagene multiplex mRNA; AC50: actives raise or lower the signal unless noted; outcome: actives raise or lower the signal unless noted
In short: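 HepG2 cells transiently transfected with multiple cis-promoter reporter units measure endogenous TF activity; 24 h compound exposure. Reporter mRNA quantified by RT-PCR, FAM labelling, HpaI digestion and capillary electrophoresis; bidirectional fit vs DMSO baseline.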

[11] = ATG_ISRE_CIS: Attagene CIS-FACTORIAL HepG2 Assay for human Interferon Regulatory Factor 1 (IRF1) binding to an Interferon-Stimulated Response Element (ISRE) (AID 2282948); details: HepG2 ISRE cis-reporter (Attagene), mRNA transcription readout; actives raise or lower the signal
In short: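 Quantitation relies on labelled RT-PCR fragments separated by capillary electrophoresis. Human HepG2 cells bearing cis-promoter reporter constructs were treated 24 h; DMSO served as baseline for bidirectional fitting.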

[12] = ATG_M_32_CIS: Attagene CIS-FACTORIAL HepG2 Assay for M32 Transcription Factor (Internal Marker) (AID 2282949); details: HepG2 Attagene cis-factorial M32 reporter, mRNA; actives raise or lower the signal;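 further: background control marker of the multiplexed CIS panel rather than a real target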
In short: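 Following 24 h chemical exposure of HepG2 cells transiently expressing cis-promoter reporter constructs, reporter transcript levels were determined by RT-PCR with fluorescent labelling and capillary electrophoresis, then fitted bidirectionally against DMSO.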

[13] = ATG_M_06_CIS: Attagene CIS-FACTORIAL HepG2 Assay for M06 Transcription Factor (Internal Marker) (AID 2282950); details: HepG2 Attagene CIS-FACTORIAL M06 internal marker reporter; actives raise or lower the signal
In short: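 One of many multiplexed endpoints: HepG2 reporter mRNA after 24 h dosing, detected by RT-PCR and capillary electrophoresis fluorescence; gain or loss of signal analysed against DMSO.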

[14] = target: Hypoxia-inducible factor 1-alpha (Homo sapiens) (UniProt Q16665); test: ATG_HIF1a_CIS: Attagene CIS-FACTORIAL HepG2 Assay for human Hypoxia Inducible Factor 1 (HIF1A) (AID 2282951); details: HepG2 Attagene cis-factorial HIF1a reporter transcription; actives raise or lower the signal
In short: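 Activity is fitted in both directions relative to DMSO. Reporter transcripts are read by RT-PCR, fluorescent primer extension and capillary electrophoresis after 24 h chemical treatment. The cells are HepG2 carrying transiently transfected cis-element-driven reporter units responding to endogenous factors.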

[15] = target: Hepatocyte nuclear factor 6 (Homo sapiens) (UniProt Q9UBC0); test: ATG_HNF6_CIS: Attagene CIS-FACTORIAL HepG2 Assay for human Hepatocyte Nuclear Factor 6 (HNF6) (AID 2282952); details: HepG2 Attagene cis-factorial HNF6 reporter transcription; actives raise or lower the signal
In short: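 Reporter mRNA induction or loss in HepG2 after 24 h exposure; transient cis-MRTU transfection; fragments quantified by capillary electrophoresis; bidirectional analysis, DMSO as negative control.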

[16] = target: Heat shock factor protein 1 (Homo sapiens) (UniProt Q00613); test: ATG_HSE_CIS: Attagene CIS-FACTORIAL HepG2 Assay for human Heat Shock Transcription Factor 1 (HSE) (AID 2282953); details: HepG2 HSE cis-reporter, Attagene RNA transcription; actives raise or lower the signal
In short: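 Using HepG2 with transfected cis-driven reporter constructs, compound effects on endogenous factor activity are scored as reporter mRNA change at 24 h. Detection: RT-PCR, HpaI digestion, capillary electrophoresis; bidirectional fitting to DMSO.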

[17] = ATG_MRE_CIS: Attagene CIS-FACTORIAL HepG2 Assay for human Metal Responsive Element (MRE) (AID 2282954); details: HepG2 MRE cis-reporter transcription, Attagene multiplex; actives raise or lower the signal
In short: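 HepG2 cells transiently transfected with multiple cis-element reporter units measure endogenous MTF1-driven transcription. After 24 h compound exposure, reporter mRNA is quantified by RT-PCR with 6-FAM labelling, HpaI digestion and capillary electrophoresis; bidirectional fits versus DMSO.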

[18] = ATG_PBREM_CIS: Attagene CIS-FACTORIAL HepG2 Assay for human Phenobarbital-responsive Enhancer Module (PBREM) (AID 2282955); details: HepG2 PBREM cis-reporter, Attagene multiplexed transcription; actives raise or lower the signal
In short: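 Endogenous transcription factor activity was read from reporter transcripts in transiently transfected human HepG2 liver cells after 24 h dosing. RT-PCR products were fluorescently labelled, HpaI-cut and sized by capillary electrophoresis; activity fitted bidirectionally against DMSO baseline.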

[19] = target: Paired box protein Pax-6 (Homo sapiens) (UniProt P26367); test: ATG_Pax6_CIS: Attagene CIS-FACTORIAL HepG2 Assay for human Paired Box 6 (PAX6) (AID 2282956); details: HepG2 CIS-FACTORIAL PAX6 reporter transcription, RNA readout; actives raise or lower the signal
In short: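 After twenty-four hours of chemical exposure, transfected HepG2 cells are harvested for RNA. Cis-promoter reporter transcripts are amplified, fluorescently labelled and sized by capillary electrophoresis, with gain and loss of signal scored against DMSO.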

[20] = ATG_PXRE_CIS: Attagene CIS-FACTORIAL HepG2 Assay for human Pregnane X Receptor Element (PXRE) (AID 2282957); details: HepG2 Attagene CIS-FACTORIAL PXRE reporter, mRNA; actives raise or lower the signal
In short: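 Transiently transfected HepG2 cells were dosed and incubated for 24 h. RNA was then isolated, DNase-treated, reverse-transcribed and reporter sequences amplified. Labeled, HpaI-digested fragments were quantified by capillary electrophoresis against DMSO.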

Measured: AC50

Chain of Hypoxia-inducible factor 1-alpha (Homo sapiens) (Q16665 whole entry, looked up): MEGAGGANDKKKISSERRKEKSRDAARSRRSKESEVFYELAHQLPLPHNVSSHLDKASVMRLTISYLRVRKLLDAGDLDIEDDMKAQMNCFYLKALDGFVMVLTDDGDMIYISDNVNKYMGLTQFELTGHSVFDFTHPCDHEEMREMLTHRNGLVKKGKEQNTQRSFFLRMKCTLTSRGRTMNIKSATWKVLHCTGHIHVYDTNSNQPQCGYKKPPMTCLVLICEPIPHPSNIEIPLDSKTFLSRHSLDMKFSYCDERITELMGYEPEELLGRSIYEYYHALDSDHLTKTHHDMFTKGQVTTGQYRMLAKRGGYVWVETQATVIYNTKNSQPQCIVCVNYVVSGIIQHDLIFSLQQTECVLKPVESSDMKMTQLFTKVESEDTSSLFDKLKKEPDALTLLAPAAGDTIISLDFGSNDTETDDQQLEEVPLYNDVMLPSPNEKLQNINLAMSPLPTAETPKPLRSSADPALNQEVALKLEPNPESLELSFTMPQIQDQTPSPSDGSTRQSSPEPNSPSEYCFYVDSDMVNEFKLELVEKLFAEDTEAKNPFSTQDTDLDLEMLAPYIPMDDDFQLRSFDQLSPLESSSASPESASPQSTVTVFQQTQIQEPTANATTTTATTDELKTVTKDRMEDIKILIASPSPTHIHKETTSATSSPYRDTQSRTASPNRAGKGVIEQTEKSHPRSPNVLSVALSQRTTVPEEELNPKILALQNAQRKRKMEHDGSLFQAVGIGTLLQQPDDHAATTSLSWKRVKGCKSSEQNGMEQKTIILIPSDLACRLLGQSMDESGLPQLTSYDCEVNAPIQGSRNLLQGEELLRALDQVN
Chain of Heat shock factor protein 1 (Homo sapiens) (Q00613 whole entry, looked up): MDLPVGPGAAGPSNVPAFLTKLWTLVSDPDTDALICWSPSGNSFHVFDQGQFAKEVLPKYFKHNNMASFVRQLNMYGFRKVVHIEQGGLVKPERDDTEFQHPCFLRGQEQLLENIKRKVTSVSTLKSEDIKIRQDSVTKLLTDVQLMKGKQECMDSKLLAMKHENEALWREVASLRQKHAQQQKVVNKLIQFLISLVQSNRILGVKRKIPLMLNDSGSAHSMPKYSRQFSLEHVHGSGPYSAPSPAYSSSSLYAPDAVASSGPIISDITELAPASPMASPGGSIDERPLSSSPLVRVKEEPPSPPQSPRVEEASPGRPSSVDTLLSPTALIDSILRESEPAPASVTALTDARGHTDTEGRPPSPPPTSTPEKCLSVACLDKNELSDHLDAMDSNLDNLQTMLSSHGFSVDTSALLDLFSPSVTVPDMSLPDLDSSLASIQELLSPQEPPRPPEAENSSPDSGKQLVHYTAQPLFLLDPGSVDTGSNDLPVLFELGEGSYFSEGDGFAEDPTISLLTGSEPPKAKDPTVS
Chain of Paired box protein Pax-6 (Homo sapiens) (P26367 whole entry, looked up): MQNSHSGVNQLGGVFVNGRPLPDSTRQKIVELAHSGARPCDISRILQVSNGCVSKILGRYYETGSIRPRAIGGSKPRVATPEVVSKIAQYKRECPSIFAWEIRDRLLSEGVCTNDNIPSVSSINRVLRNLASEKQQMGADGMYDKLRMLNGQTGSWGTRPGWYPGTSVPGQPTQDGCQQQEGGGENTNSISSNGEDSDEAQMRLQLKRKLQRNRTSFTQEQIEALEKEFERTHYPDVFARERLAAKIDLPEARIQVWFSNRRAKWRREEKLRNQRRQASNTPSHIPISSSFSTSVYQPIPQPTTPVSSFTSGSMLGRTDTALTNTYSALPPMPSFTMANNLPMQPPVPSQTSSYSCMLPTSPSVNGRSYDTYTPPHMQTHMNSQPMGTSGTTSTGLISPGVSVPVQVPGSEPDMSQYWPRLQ
Chain of Bile acid receptor (Homo sapiens) (Q96RI1 whole entry, looked up): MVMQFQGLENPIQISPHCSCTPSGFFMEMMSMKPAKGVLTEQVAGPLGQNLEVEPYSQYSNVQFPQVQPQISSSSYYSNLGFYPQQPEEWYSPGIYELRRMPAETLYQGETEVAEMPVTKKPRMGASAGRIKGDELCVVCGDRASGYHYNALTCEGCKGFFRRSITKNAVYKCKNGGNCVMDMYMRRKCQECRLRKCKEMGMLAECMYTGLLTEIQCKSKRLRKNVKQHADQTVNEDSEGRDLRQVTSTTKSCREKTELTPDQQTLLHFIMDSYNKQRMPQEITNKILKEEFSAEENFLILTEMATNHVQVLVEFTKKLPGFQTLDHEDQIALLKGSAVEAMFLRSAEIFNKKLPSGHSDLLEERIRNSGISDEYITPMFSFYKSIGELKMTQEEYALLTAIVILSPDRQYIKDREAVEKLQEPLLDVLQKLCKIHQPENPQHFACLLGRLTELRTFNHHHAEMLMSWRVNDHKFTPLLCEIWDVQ
Chain of Hepatocyte nuclear factor 3-beta (Homo sapiens) (Q9Y261 whole entry, looked up): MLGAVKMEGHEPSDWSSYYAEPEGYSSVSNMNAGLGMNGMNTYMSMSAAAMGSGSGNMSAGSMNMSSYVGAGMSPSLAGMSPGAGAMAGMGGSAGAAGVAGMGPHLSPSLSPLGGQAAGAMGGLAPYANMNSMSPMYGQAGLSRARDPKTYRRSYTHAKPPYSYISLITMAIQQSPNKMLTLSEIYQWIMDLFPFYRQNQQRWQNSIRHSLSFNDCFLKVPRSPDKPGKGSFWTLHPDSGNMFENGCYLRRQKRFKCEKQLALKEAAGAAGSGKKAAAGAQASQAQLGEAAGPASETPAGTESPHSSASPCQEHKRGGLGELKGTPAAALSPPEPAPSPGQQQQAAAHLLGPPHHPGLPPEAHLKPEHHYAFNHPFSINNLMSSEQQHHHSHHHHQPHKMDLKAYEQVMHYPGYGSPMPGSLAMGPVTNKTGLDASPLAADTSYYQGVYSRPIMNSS
Chain of Hepatocyte nuclear factor 6 (Homo sapiens) (Q9UBC0 whole entry, looked up, the tested form may be a part): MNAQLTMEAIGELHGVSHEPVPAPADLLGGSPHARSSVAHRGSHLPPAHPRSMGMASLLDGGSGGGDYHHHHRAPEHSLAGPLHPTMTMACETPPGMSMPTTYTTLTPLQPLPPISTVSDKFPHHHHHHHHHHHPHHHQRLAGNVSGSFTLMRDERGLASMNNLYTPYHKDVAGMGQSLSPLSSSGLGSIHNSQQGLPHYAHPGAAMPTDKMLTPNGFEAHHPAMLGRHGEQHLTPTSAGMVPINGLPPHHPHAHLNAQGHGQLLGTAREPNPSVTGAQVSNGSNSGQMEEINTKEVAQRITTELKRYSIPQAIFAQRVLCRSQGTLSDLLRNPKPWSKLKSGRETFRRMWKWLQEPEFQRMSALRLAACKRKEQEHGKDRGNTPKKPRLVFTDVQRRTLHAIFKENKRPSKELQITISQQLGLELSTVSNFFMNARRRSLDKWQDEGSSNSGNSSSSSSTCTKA

COc1ccc(C#N)cc1
inactive: [1] | [2] | [3] | [4] | [5] | [6] | [7] | [8] | [9] | [10] | [11] | [12] | [13] | [14] | [15] | [16] | [17] | [18] | [19] | [20]

CCCCCC(C)OC(=O)COc1ccc(Cl)c2cccnc12 (centres undefined)
inactive: [1] | [2] | [3] | [4] | [5] | [6] | [7] | [8] | [9] | [10] | [11] | [12] | [13] | [14] | [16] | [17] | [19]
active: [20] 7.22 µM

FC1(F)C=CC(F)(F)C1(F)F
inactive: [1] | [2] | [3] | [4] | [5] | [6] | [7] | [8] | [9] | [10] | [11] | [12] | [13] | [14] | [15] | [16] | [17] | [19] | [20]

CCN(CC)CC
inactive: [1] | [2] | [3] | [4] | [5] | [6] | [7] | [8] | [9] | [10] | [11] | [12] | [13] | [14] | [15] | [17] | [18] | [19] | [20]

CC(C)CCOCCC(C)C
inactive: [1] | [2] | [4] | [5] | [6] | [7] | [8] | [9] | [10] | [11] | [12] | [13] | [14] | [15] | [16] | [17] | [18] | [19] | [20]
active: [3] 26.8 µM

CCOC(OCC)C(=O)c1ccccc1
active: [3] 77.6 µM | [20] 36.8 µM
inactive: [1] | [2] | [4] | [5] | [6] | [7] | [8] | [9] | [10] | [11] | [12] | [13] | [14] | [15] | [16] | [17] | [19]

CCOCCOCC
inactive: [1] | [2] | [3] | [4] | [5] | [6] | [7] | [8] | [9] | [10] | [11] | [12] | [13] | [14] | [15] | [17] | [18] | [19] | [20]
